Screening data: PubChem, National Center for Advancing Translational Sciences (NCATS)
A selection: hits, their analogues and other compounds. The true share with any hit is near 11%.
Luciferase inh: blocks purified firefly luciferase enzyme activity | P08659 | purified P. pyralis luciferase, luminescence, biochemical | Potency, µM (titrated, usually from 115 µM), actives largely listed as inhibitors | actives 2.5% (n = 76,000) | AID 1347043; also: nearly all actives have a fitted effect of over 65% in size
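FLuc 10nM, D-luciferin 10uM, ATP 10uM, Mg acetate 10mM, Tris acetate pH 7.5, Tween/BSA; cpd qHTS; enzyme added last; CCD luminescence.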
NIH3T3 tox: cytotoxic compounds in NIH 3T3 cells. NIH 3T3 viability, CellTiter-Glo ATP luminescence, 48-72 h. Potency, µM (titrated, usually from 96.7 µM), usual class: inhibitors. actives 4.3% (n = 94,000); also: nearly all actives have a fitted effect of over 55% in size
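Cytotoxicity is measured as loss of cellular ATP: NIH 3T3 cells (400/well) are exposed to compound for 48 or 72 hr at 37 °C, then CellTiter-Glo luminescence is imaged after 10 min at room temperature.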
NPR1 antag: antagonists of human natriuretic peptide receptor Npr1 | AID 1347048 | P16066 | HEK293 hNpr1 GloSensor cGMP, ANP-stimulated luminescence | Potency, µM (series often up to 46.3 µM), actives largely listed as inhibitors | actives 1.6% (n = 76,000); calls by dose curve; also: nearly all actives have a fitted effect of over 60% in size
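Compound pre-incubated 30 min at room temperature on GloSensor-loaded HEK293 cells stably carrying hNpr1 and the pGS-40F cGMP biosensor. Stimulation uses hNppA at 0.1 nM final; luminescence is taken at baseline and 20 min post-agonist.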
HEK293 tox: cytotoxic compounds in HEK 293 cells | HEK 293 viability, ATP luminescence (CellTiter-Glo), 48-72 h | AID 1345083 | Potency, µM (series often up to 115 µM), actives largely listed as inhibitors | actives 6.6% (n = 94,000); also: nearly all actives have a fitted effect of over 60% in size
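HEK 293 cells seeded at 250 cells/well were exposed to compound for 48 or 72 hr at 37 degree Celsius. Viability taken as ATP content by CellTiter-Glo luminescence.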
Each line names hits and unclear results; the compound was inactive in the other large screens. Unless noted, calls follow the shape of the dose curve; as a rule, active = well fitted curve in the direction sought with a large enough effect; inconclusive = small, poorly fitted or top-dose-only effect, or another doubt; inactive = no such curve, though single readings can be large; an effect the other way counts as inactive or inconclusive.

O=C(Nc1cnc(-c2cccnc2)nc1)C1CCCC1	Luciferase inh 32µM
O=C1NC2(CCCN(Cc3ccsc3)C2)COc2ccccc21 (centres undefined)	NIH3T3 tox 39.8µM, HEK293 tox 79.4µM
N#Cc1ccc(CN2C[C@@H](COCC(N)=O)[C@H](c3ccncc3)C2)cc1	HEK293 tox 89.1µM
COc1cccc(OC)c1C(=O)Nc1ccc2c(c1)CN(Cc1ccccc1F)C(=O)C(C)O2 (centres undefined)	HEK293 tox inconclusive
O=C(C1CCCC1)N1CCCN(c2ccc3nnc(C4CC4)n3n2)CC1	none (no result: Luciferase inh, NPR1 antag)
O=C(NCCc1ccc(F)cc1)C1CCCCN1Cc1ccc(-c2cccs2)cc1 (centres undefined)	NIH3T3 tox inconclusive, HEK293 tox 22µM (no result: Luciferase inh, NPR1 antag)
NCCCCC(=O)N1CCOc2c(O)cc(-c3csc4ccccc34)cc2C1	NIH3T3 tox 40µM, HEK293 tox 32µM
O=C(Cc1c[nH]c2ncc(-c3ccccc3)cc12)Nc1ccc(Cl)cc1	NIH3T3 tox inconclusive, NPR1 antag inconclusive, HEK293 tox inconclusive
COCCn1c(=O)c(C(=O)NCc2ccc(F)cc2)nc2cccnc21	none (no result: Luciferase inh, NPR1 antag)
O=C(C1CCCN([S+](=O)([O-])c2cccc(C(F)(F)F)c2)C1)N1CCCC(c2nc3ccncc3[nH]2)C1 (centres undefined)	NIH3T3 tox inconclusive, HEK293 tox 45µM (no result: Luciferase inh, NPR1 antag)
O=C(NCc1ccc(F)cc1)c1ccc2oc(-c3ccccn3)nc2c1	none (no result: Luciferase inh, NPR1 antag)
C#CCNC(=O)[C@@H]1Cc2c[nH]c3cccc(c23)[C@H](CC(C)C)N1	NIH3T3 tox 100µM, HEK293 tox 71µM
CN1CCN(C(=O)c2cc(-c3ccccc3C(F)(F)F)nc3c2cnn3C)CC1	none (no result: Luciferase inh, NPR1 antag)
O=C(c1ccsc1)N1CCC2(CC1)CC(OCC1CC1)CCO2 (centres undefined)	none
O=C(C[C@@H]1CCNC[C@@H]1Cc1cc(-c2ccc(F)cc2)on1)Nc1nccs1	NIH3T3 tox 100µM, HEK293 tox 100µM
O=C(NCC1CC1)c1cn(C2CN(C(=O)Nc3ccc4c(c3)OCCO4)C2)nn1	none
COc1ccccc1OCc1cc(C(=O)N(C)CC2Cc3ccccc3O2)n[nH]1 (centres undefined)	NIH3T3 tox inconclusive, HEK293 tox inconclusive
CCOC(=O)C1CCCN(C(=O)c2nc3sccn3c2-c2cccc(C(F)(F)F)c2)C1 (centres undefined)	HEK293 tox inconclusive (no result: Luciferase inh, NPR1 antag)
Cc1cc(C(=O)NCc2c[nH]c3ncccc23)ccc1Cl	NIH3T3 tox inconclusive, HEK293 tox inconclusive
C[S+](=O)([O-])c1ccc(-c2nccc3c(=O)cc(-c4ccncc4)oc23)cc1	NIH3T3 tox 32µM, HEK293 tox inconclusive
COc1cc(OC)cc(C(=O)N2CCN(c3cc(-c4ccc(Cl)cc4)[nH]n3)CC2)c1	NIH3T3 tox 35µM, NPR1 antag inconclusive, HEK293 tox inconclusive
O=C1CN(C(=O)C2CCCC2)CC(O)CN1CCCc1ccccc1 (centres undefined)	HEK293 tox inconclusive (no result: Luciferase inh, NPR1 antag)
COc1ccc(CC(=O)N2CCCC(C(=O)N3CCC(c4nc5ncccc5[nH]4)CC3)C2)cc1 (centres undefined)	none (no result: Luciferase inh, NPR1 antag)
Cn1cc(-c2cc(C3=CCOCC3)c3cncn3c2)cn1	NIH3T3 tox inconclusive
COc1ccc(Nc2ccnc(N3CCC(NC(=O)c4ccccc4F)CC3)n2)cc1	NIH3T3 tox inconclusive, HEK293 tox 50µM (no result: Luciferase inh, NPR1 antag)
O=C(Nc1cc(F)cc(F)c1)N1CCCC2(C1)Nc1cccnc1NC2=NC1CCCC1 (centres undefined)	NIH3T3 tox inconclusive, HEK293 tox 40µM
O=C(Nc1ccc([C@@H](O)[C@H]2COCC(=O)N2Cc2ccccc2)cc1)c1ccc(F)cc1	NIH3T3 tox inconclusive, HEK293 tox 100µM
O=c1c2nc(-c3ccc4c(c3)OCO4)ccc2ncn1Cc1ccccn1	Luciferase inh inconclusive, NIH3T3 tox inconclusive
O=C(Cc1cccs1)NC1CCCc2c1[nH]c1c(Cl)cccc21 (centres undefined)	NIH3T3 tox 32µM, HEK293 tox inconclusive
OCC1CN(C2CCC2)CC12CCN(Cc1cc(F)ccc1F)CC2 (centres undefined)	NIH3T3 tox inconclusive, HEK293 tox 40µM
CN1C[C@@H](NC(=O)c2ccccn2)C[C@H]1c1nc(-c2ccc3ccccc3c2)no1	Luciferase inh 31.6µM, NIH3T3 tox inconclusive, HEK293 tox inconclusive
Cc1ccc(C2Cn3cnc(C(=O)N4CCC(C(=O)NCc5ccccc5F)CC4)c3CO2)cc1 (centres undefined)	Luciferase inh inconclusive
Cc1cccc(C(=O)N2CCC3(CC2)CC(N2CCN(c4ccccc4)CC2)CCO3)c1 (centres undefined)	HEK293 tox inconclusive (no result: Luciferase inh, NPR1 antag)
COCCNC(=O)[C@H]1C[C@H](Oc2ccccc2)CN1C(=O)c1ccc(F)cc1	none
O=C(NC1CCCCC1)N1CCCC1c1nncn1C1CCCC1 (centres undefined)	none (no result: Luciferase inh, NPR1 antag)
COc1ccc(F)cc1-c1ccc(CN2CCCCC2C(=O)NCc2cccc(F)c2)cc1 (centres undefined)	NIH3T3 tox 35.5µM, HEK293 tox inconclusive (no result: Luciferase inh, NPR1 antag)
Cc1ccc(OCc2nc(C3CCN(S(=O)(=O)Cc4ccccc4F)C3)no2)cc1 (centres undefined)	NIH3T3 tox inconclusive, NPR1 antag inconclusive, HEK293 tox 25µM
CCCn1cc(CNC(=O)c2cc3c(s2)CCC(C)C3)cn1 (centres undefined)	Luciferase inh 32µM, NIH3T3 tox inconclusive, NPR1 antag inconclusive, HEK293 tox inconclusive
COC(=O)CNC(=O)NCCc1ncc(C)n1Cc1ccccc1	none
CC(C)c1ccc(CC(=O)N2CCCc3ncc(C(=O)N4CCCC[C@@H]4Cc4ccccc4)cc32)cc1	NIH3T3 tox 35µM, HEK293 tox 45µM
CC(C)N(C)C(=O)Cn1ncc(N(C)CCc2ccccc2)cc1=O	none
Cc1noc(C)c1-c1cc2cc(CN(C)C)oc2c(NCCc2ccccc2)n1	NIH3T3 tox 45µM, HEK293 tox 56µM
COc1ccccc1CNC(=O)C1CCN(C(=O)c2ncn3c2COC(c2ccc(C)cc2)C3)CC1 (centres undefined)	Luciferase inh inconclusive
COc1ncccc1-c1cnc2n[nH]c(-c3ccc(F)cc3C)c2n1	NIH3T3 tox 32µM, HEK293 tox inconclusive
O=C(NC1CCCNC1)C1CCN(c2nc(-c3ccccc3)nc3c2CCC3)CC1 (centres undefined)	NIH3T3 tox 45µM, HEK293 tox inconclusive
COc1ccccc1-c1ccc(C(=O)N2CCC(C(=O)NC3CCCC3)CC2)cc1	NIH3T3 tox inconclusive, HEK293 tox 28µM (no result: Luciferase inh, NPR1 antag)
COc1ccccc1NC(=O)c1cc2c(n1C)CCN(Cc1cccc(C)c1)C2	Luciferase inh 31.6µM, NIH3T3 tox inconclusive, HEK293 tox inconclusive
COc1ccc(OC)c(NC(=O)c2c(C)oc3ccn(Cc4cccc(F)c4)c(=O)c23)c1	none
O[C@@H]1C[C@@H](c2nc(-c3ccc4c(c3)OCO4)no2)N(Cc2ccccc2)C1	Luciferase inh 50µM, NIH3T3 tox inconclusive, HEK293 tox inconclusive
